Active and inactive are the calls of the source. How the source made its calls: active means hit-call score of the fitted dose curve at least 0.9, where 1 is the maximum; inactive means score below 0.9.

A short description of the assay: APR_HepG2_CellCycleArrest_24hr: Apredica 24-hour HepG2 Assay for Cell Cycle Arrest (AID 2282905).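 Further: cell cycle arrest scored as ratio of 2N to 4N nuclear DNA content.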 The settings on record: imaging, actives raise or lower the signal. The protocol:
APR_HepG2_24hr is a cell-based, multiplexed-readout assay that uses HepG2, a human liver cell line, with measurements taken at 24 hours after chemical dosing in a 384-well plate.APR_HepG2_CellCycleArrest_24hr is one of 10 assay component(s) measured or calculated from the APR_HepG2_24hr assay. It is designed to make measurements of cell phenotype, a form of morphology reporter, as detected with fluorescence intensity signals by HCS Fluorescent Imaging technology.Data from the assay component APR_HepG2_CellCycleArrest_24hr was analyzed into 1 assay endpoint. This assay endpoint, APR_HepG2_CellCycleArrest_24hr, was analyzed with bidirectional fitting relative to DMSO as the negative control and baseline of activity. Using a type of morphology reporter, measures of all nuclear dna for gain or loss-of-signal activity can be used to understand the signaling at the pathway-level as they relate to the gene . Furthermore, this assay endpoint can be referred to as a primary readout, because this assay has produced multiple assay endpoints where this one serves a signaling function. To generalize the intended target to other relatable targets, this assay endpoint is annotated to the cell cycle intended target family, where the subfamily is arrest.
Cells were treated with dimethyl sulfoxide (DMSO) as a solvent control at a final concentration of 0.5% v/v or with compounds in DMSO with a resulting final DMSO concentration of 0.5% v/v. Compound treatment was done at concentrations of 0.39, 0.78, 1.56, 3.12, 6.24, 12.5, 25, 50, 100, and 200 uM in duplicate on each plate. Cells were treated with compounds for 1, 24, or 72 hr. Carbonyl […] m-chloro-phenylhydrazone (CCCP) and taxol were used as positive controls for mitochondrial function and cytoskeletal stability, respectively; DMSO served as the negative control for this experiment. Cells were fixed by the direct addition of 50 uL formaldehyde in Hank's Balanced Salt Solution (HBSS) to a final concentration of 3.7%. After incubation in the fixation medium for 30 min at room temperature (293-298 K), cells were rinsed twice with HBSS and treated with cell permeabilization buffer (16 uL of 0.5% Triton X-100) for 10 min at room temperature (293-298 K) before labeling. For mitochondrial membrane potential and mitochondrial measurements, pre-fixed cells were incubated with 50 uL of MitoTracker Red CMXRos (Invitrogen) at a concentration of 250 nM for 30 min before fixation. In the remaining cases, post-fixed cells were labeled by incubation with a multiplexed mixture of primary antibodies in HBSS for 60 min at room temperature (293-298 K) to detect immunoreactivity of c-Jun (1:500), phospho-histone H3 (1:100), phospho-histone H2A.x (1:200), p53 (1:400), alpha-tubulin (1:200) and Hoechst 33342 (2 ug/mL). Cells were labeled for multiplexed imaging on two separate plates: a) Hoechst 33342, MitoTracker Red, phospho-histone H3, and alpha-tubulin, and b) Hoechst 33342, phospho-histone H2A.x, and c-Jun. A final rinse with HBSS (50 uL) was performed before analysis. The primary and secondary antibodies for the proteins were phospho-histone H3 (rabbit anti-phospho-histone H3 and FITC-donkey anti-rabbit IgG), phospho-histone H2A.x (mouse anti-phospho-histone H2A.x and FITC-donkey anti-mouse IgG), c-Jun (rabbit anti-phospho-c-Jun and Cy3-donkey anti-rabbit IgG), p53 (sheep anti-p53 and Cy5-donkey anti-sheep IgG), alpha-tubulin (mouse anti-alpha-tubulin and Cy5-donkey anti-mouse IgG). These antibodies are available as the CellCiphr HepG2 assay kit (Millipore).Digital images of each well were captured using a Cellomics ArrayScan VTI (Thermo Scientific Cellomics) (0.8 NA objective, 0.63x optical coupler, and XF-93 filter set) at 20x magnification. The images were acquired using the autofocus feature of the ArrayScan instrument, which entails the following steps. First, the camera focuses on channel 1 (Hoechst 33342), where nuclei are identified. Second, a Z offset of 1 um is used for capturing mitochondria (MitoTracker Red). […]
On to `CC1=NNC(=O)N(/N=C/c2cccnc2)C1`, for which the result was inactive.

`CN(C)C(=O)Nc1cccc(C(F)(F)F)c1`: the result was inactive.

Take `C[Si](Cn1cncn1)(c1ccc(F)cc1)c1ccc(F)cc1`: the call was inactive.

For `CCOP(=O)(NC(C)C)Oc1ccc(SC)c(C)c1` (stereo not given), the compound was called inactive.

With `CN(C)[C@@H]1C(=O)C(C(N)=O)=C(O)[C@@]2(O)C(=O)C3=C(O)c4c(O)cccc4[C@@](C)(O)[C@H]3[C@H](O)[C@@H]12`, the outcome was inactive.

As for `CNC(=O)ON=C(SC)C(=O)N(C)C`, the call was inactive.

As for `CCOP(=S)(OCC)SCCSCC`, the outcome was inactive.

For the compound `S=C1NCCN1`, the result was inactive.

For the compound `N#CSCSC#N`, the call was inactive.

With `CN1COCN(Cc2cnc(Cl)s2)C1=N[N+](=O)[O-]`, the compound was called inactive.

`CCCCOC(=O)[C@@H](C)Oc1ccc(Oc2ccc(C#N)cc2F)cc1`: the AC50 was 96.9 µM (active).

In the case of `CCOP(=S)(OCC)Oc1cc(C)nc(C(C)C)n1`, the compound was called inactive.

With `COc1ccc(C(=CC(=O)N2CCOCC2)c2ccc(Cl)cc2)cc1OC`, the outcome was inactive.

As to `CCC(=NOC/C=C/Cl)C1=C(O)CC(C2CCOCC2)CC1=O` (stereo not given), the compound was classed as inactive.

As to `CCCCN(CC)c1c([N+](=O)[O-])cc(C(F)(F)F)cc1[N+](=O)[O-]`, the AC50 was 99.3 µM (active).

With `O=c1ccc(=O)[nH][nH]1`, the compound was called inactive.

As to `C#CCC1=C(C)C(OC(=O)C2C(C=C(C)C)C2(C)C)CC1=O` (stereo not given), the concentration at half-maximal activity (AC50) is 151 µM (active).

Consider `CCCSP(=O)(OCC)Oc1ccc(Br)cc1Cl` (stereo not given), for which the compound was called inactive.

`CC(C1CC1)C(O)(Cn1cncn1)c1ccc(Cl)cc1` (stereo not given): the compound was classed as inactive.

Consider `CCOP(=O)(SC(C)CC)N1CCSC1=O` (stereo not given), for which the outcome was inactive.

Take `CC[C@H](C)[C@H]1O[C@]2(C=C[C@@H]1C)C[C@@H]1C[C@@H](C/C=C(\C)[C@@H](O[C@H]3C[C@H](OC)[C@@H](O[C@H]4C[C@H](OC)[C@@H](NC)[C@H](C)O4)[C@H](C)O3)[C@@H](C)/C=C/C=C3\CO[C@@H]4[C@H](O)C(C)=C[C@@H](C(=O)O1)[C@]34O)O2`: the outcome was inactive.

In the case of `CCCOc1nn(C(=O)NS(=O)(=O)c2ccccc2C(=O)OC)c(=O)n1C`, the call was inactive.

As to `CNC(=O)ON=C(C)SC`, the outcome was inactive.

`CC(C)[C@H](C(=O)O[C@H](C#N)c1cccc(Oc2ccccc2)c1)c1ccc(Cl)cc1`: the outcome was inactive.

`CCOP(=S)(OCC)OC(Cl)C(Cl)(Cl)Cl` (stereo not given): the result was inactive.

In the case of `COP(=O)(OC)OC(Br)C(Cl)(Cl)Br` (stereo not given), the compound was called inactive.

`COP(=O)(OC)SCn1c(=O)oc2cc(Cl)cnc21`: the compound was called inactive.

On to `CC(Oc1cccc(Cl)c1)C(=O)O` (stereo not given), for which the compound was called inactive.

As for `FC(F)C(F)(F)OCC(Cn1cncn1)c1ccc(Cl)cc1Cl` (stereo not given), the call was inactive.

For the compound `CCOP(=S)(OCC)Oc1ccc([N+](=O)[O-])cc1`, the call was inactive.

In the case of `CCCOCC(=Nc1ccc(Cl)cc1C(F)(F)F)n1ccnc1`, the compound was called inactive.

Consider `CCCCSP(=O)(SCCCC)SCCCC`, for which the call was inactive.

Consider `CN(C)NC(=O)CCC(=O)O`, for which the outcome was inactive.

On to `O=C(O)c1cc(Oc2ccc(C(F)(F)F)cc2Cl)ccc1[N+](=O)[O-]`, for which the compound was classed as inactive.

With `Cc1cc(C2CC2)nc(Nc2ccccc2)n1`, the call was inactive.

Turning to `CCC(=O)Nc1ccc(Cl)c(Cl)c1`, the AC50 is 79.3 µM (active).

Regarding `O=[N+]([O-])c1cc(C(F)(F)F)c(Cl)c([N+](=O)[O-])c1Nc1ncc(C(F)(F)F)cc1Cl`, the AC50 is 1.37 µM (active).

With `CCCCOC(=O)c1ccccc1C(=O)O`, the result was inactive.

In the case of `CC(=NC#N)N(C)Cc1ccc(Cl)nc1`, the result was inactive.

For the compound `COc1cccc(C(=O)NN(C(=O)c2cc(C)cc(C)c2)C(C)(C)C)c1C`, the result was inactive.

One may read the AC50 as the midpoint of the concentration-response curve, whichever way the signal moves.

The record behind these values is PubChem BioAssay (EPA / NIEHS).
